Assay [1] in a line: Nuclear factor erythroid 2-related factor 2/antioxidant responsive element (Nrf2/ARE) small molecule agonists: luciferase reporter gene qHTS assay in human keratinocytes (AID 1919969). Note: nearly all actives have a fitted effect of over 35% in size.
The target in assay [2] is Gonadotropin-releasing hormone receptor (Homo sapiens) (UniProt P30968). Description: Human gonadotropin-releasing hormone receptor (GnRHR) small molecule agonists, calcium flux assay in GnRHR-HEK293 cells (AID 1920063). Note: nearly all actives have a fitted effect of over 35% in size. Put shortly:
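Cells: HEK293 stably expressing human GnRHR. Steps: overnight (18 h) culture, 1 h calcium dye loading at 37 C, compound addition, kinetic fluorescence read at 480/540 nm. Each compound tested at 15 concentrations in triplicate.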

For assay [3], the target named is KiSS-1 receptor (Homo sapiens) (UniProt Q969F8). As to the kind of experiment: Human kisspeptin (KISS1R) small molecule agonists, calcium flux assay in KISS1R-HEK293 cells (AID 1920064; active = well fitted activation curve with a large enough effect in the repeat runs). The method in brief:
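Cells plated and incubated 18 h; dye added, 1 h at 37 C; compounds in DMSO pinned in; signal read at 480/540 nm every second for 3 min. Each compound tested at 15 concentrations in triplicate.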
In general terms: Calcium assays in cells follow changes in intracellular calcium, usually with a dye or a luminescent sensor.

A short description of assay [4]: G protein-coupled receptor (GPCR) small molecule agonists, calcium flux assay: HEK293 wild type cell line counter screen (AID 1920065). Put shortly: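 Counter-screen of the Tox21 10K library for non-specific calcium release: dye-loaded cells received compounds in DMSO and were monitored by kinetic fluorescence (480/540 nm, 3 min). Fifteen concentrations, run in triplicate.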

Assay [5] can be described thus: p53 small molecule agonists, cell-based qHTS assay with rat liver microsomes (AID 1963578). Put shortly: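 Quantitative HTS of the Tox21 10K library: p53RE-bla cells, rat liver microsomes plus NADPH at 0.5 mg/mL final each, 16 h at 37 C, beta-lactamase fluorescence detection.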
On the technique in general: In qHTS, concentration-response curves come from the screen itself.

Assay [6] can be described thus: p53 small molecule agonists, cell-based qHTS assay with human liver microsomes: qHTS cell viability counter screen (AID 1963579). Note: nearly all actives have a fitted effect of over 45% in size. Note: potency is the fitted concentration of half-maximal effect. Put shortly:
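Viability of p53RE-bla cells is measured as CellTiter-Glo luminescence following a 16 h, 37 C incubation with compound, liver microsomes from human donors and NADPH.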

Assay [7] in a line: p53 small molecule agonists, cell-based qHTS assay with rat liver microsomes: qHTS cell viability counter screen (AID 1963580). Note: nearly all actives have a fitted effect of over 45% in size. Note: potency is the fitted concentration of half-maximal effect. The method in brief:
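In HCT-116 cells carrying a p53 response element-bla reporter, compounds were metabolically activated in situ by rat liver microsomes with NADPH over 16 h. Cell ATP content then served as the cytotoxicity measure.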

Assay [8] in a line: p53 small molecule agonists, cell-based qHTS assay: qHTS cell viability counter screen (AID 1963581). Note: nearly all actives have a fitted effect of over 45% in size. Put shortly:
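Cells: HCT-116 with p53 response element-driven beta-lactamase. Treatment: 16 h, 37 C, compounds in DMSO. Read: CellTiter-Glo luminescence after 30 min RT.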

Assay [9] can be described thus: p53 small molecule agonists, cell-based qHTS assay (AID 1963582; active = well fitted activation curve with a large enough effect in the signal ratio in the repeat runs, not every such curve was filed as active; the % refers to the signal ratio). The method in brief: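 Quantitative HTS in p53RE-bla cells: after a 5 h settling period, compounds delivered in DMSO were left on cells for 16 h at 37 C, and reporter induction was measured as fluorescence following 2 h substrate loading.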
Assay [10] addresses 5-hydroxytryptamine receptor 2A (Homo sapiens) (UniProt P28223). As to the kind of experiment: 5-hydroxytryptamine receptor 2A (HTR2A) small molecule antagonists, cell-based qHTS assay (AID 1963586). Note: nearly all actives have a fitted effect of over 45% in size. Note: potency is the fitted concentration of half-maximal effect. Put shortly:
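Antagonist-mode intracellular calcium assay: DOI (4 nM) added after 5 min compound pre-incubation at room temperature to dye-loaded HTR2A-CHO cells. Fluorescence followed for 3 min, sampled every second.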

For assay [11] the target is unchanged. Description: 5-hydroxytryptamine receptor 2A (HTR2A) small molecule agonists, cell-based qHTS assay (AID 1963587). Note: nearly all actives have a fitted effect of over 30% in size. Note: potency is the fitted concentration of half-maximal effect. The method in brief: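 HTR2A-CHO cells, plated 18 h at 37 C/5% CO2, dye-loaded 1 h at 37 C; compounds in DMSO added by pin tool (agonist mode). Intracellular calcium flux read as kinetic fluorescence on FDSS over 2 min at 1 s intervals.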
Assay [12] addresses Muscarinic acetylcholine receptor M1 (Homo sapiens) (UniProt P11229). As to the kind of experiment: Cholinergic receptor muscarinic 1 (CHRM1) small molecule antagonists, cell-based qHTS assay (AID 1963588). Note: nearly all actives have a fitted effect of over 40% in size. Note: potency is the fitted concentration of half-maximal effect. Put shortly: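 CHRM1-CHO calcium-flux assay, antagonist mode. Cells were seeded 18 h, dye-loaded 1 h at 37 C and given compound for 5 min at RT, then acetylcholine was added at 50nM. FDSS fluorescence was read 3 min; 15 concentrations, three runs.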

For assay [13] the target is unchanged. As to the kind of experiment: Cholinergic receptor muscarinic 1 (CHRM1) small molecule agonists, cell-based qHTS assay (AID 1963589). Note: nearly all actives have a fitted effect of over 35% in size. The method in brief: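 Agonist-mode qHTS in CHO cells stably carrying human muscarinic M1. Intracellular calcium is tracked by fluorescence every second after compound transfer; each compound runs at 15 concentrations in three independent runs.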

A short description of assay [14]: cAMP Responsive Elements (CRE) small molecule antagonists, cell-based qHTS assay (AID 1963591; active = well fitted inhibition curve with a large enough effect in the signal ratio in the repeat runs, not every such curve was filed as active; the % refers to the signal ratio). The method in brief:
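Antagonist mode: test compounds are co-incubated with the adenylyl cyclase activator NKH477 (0.25 uM final) on CRE-bla HEK293T cells for 3 h at 37 °C, followed by LiveBLAzer substrate loading.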

The target in assay [15] is Beta-2 adrenergic receptor (Homo sapiens) (UniProt P07550). As to the kind of experiment: Adrenergic beta2 receptor (ADRB2) small molecule antagonists, cell-based qHTS assay (AID 1963592). Note: series mostly up to about 92 µM; nearly all actives have a fitted effect of over 50% in size. The method in brief: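 Cells (CHO, stable ADRB2 overexpression) incubated 18-20hr at 37C; compounds added from DMSO; agonist mix (1nM isoproterenol, 100uM IBMX, 25uM Ro-20-1724) added; 0.5hr RT; d2-cAMP and anti-cAMP-cryptate added; 1hr RT; 665/615 nm read.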
Chain of Beta-2 adrenergic receptor (Homo sapiens) (P07550 whole entry, looked up): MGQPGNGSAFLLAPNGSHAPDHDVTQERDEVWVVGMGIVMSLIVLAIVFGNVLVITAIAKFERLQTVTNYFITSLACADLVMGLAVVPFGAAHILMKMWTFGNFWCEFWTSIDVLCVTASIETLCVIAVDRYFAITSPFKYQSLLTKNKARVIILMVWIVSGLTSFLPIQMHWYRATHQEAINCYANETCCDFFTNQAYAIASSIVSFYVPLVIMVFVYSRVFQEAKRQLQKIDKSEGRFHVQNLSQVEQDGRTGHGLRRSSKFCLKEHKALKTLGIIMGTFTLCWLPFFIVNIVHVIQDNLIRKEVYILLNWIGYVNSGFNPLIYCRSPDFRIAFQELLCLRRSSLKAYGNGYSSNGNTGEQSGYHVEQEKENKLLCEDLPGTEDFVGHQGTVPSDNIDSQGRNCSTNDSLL

Assay [16] shares this target. As to the kind of experiment: Adrenergic beta2 receptor (ADRB2) small molecule agonists, cell-based qHTS assay (AID 1963593).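 Note: CHO cells stably overexpressing human ADRB2.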 The method in brief:
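CHO cells stably over-expressing ADRB2 were plated overnight at 37C, then dosed with compounds plus a stimulation mix containing 100uM IBMX and 25uM Ro-20-1724 for 0.5hr at room temperature. cAMP was measured by HTRF competition, 1hr.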

Assay [17] concerns the target D(2) dopamine receptor (Homo sapiens) (UniProt P14416). As to the kind of experiment: Dopamine D2 receptor (DRD2) small molecule agonists, cell-based qHTS assay (AID 1963594). Note: nearly all actives have a fitted effect of over 35% in size. Note: potency is the fitted concentration of half-maximal effect. Put shortly: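 HEK293 cells stably expressing DRD2 were cultured 24 h at 37 C, then given Ro20-1724 (0.1 mM final) and compounds for 10 min at room temperature. NKH477 (200nM) was then added for 30 min. cAMP was read by HTRF.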

The nature of assay [18]: p53 small molecule agonists, cell-based qHTS assay with human liver microsomes (AID 1963577).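 Note: p53 response element beta-lactamase reporter cells with liver microsomes plus NADPH.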 Put shortly:
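HLM-supplemented p53RE-bla reporter assay: 16 h compound exposure at 37 C, microsomes and NADPH each 0.5 mg/mL final, read by fluorescence intensity.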

The nature of assay [19]: cAMP Responsive Elements (CRE) small molecule agonists, cell-based qHTS assay (AID 1963590). The method in brief: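 Agonist mode qHTS in CRE-bla HEK 293T cells: compounds dosed from DMSO for 3 h at 37 C/5% CO2, followed by LiveBLAzer B/G FRET substrate for 2 h at room temperature.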
Assay [20] has as its target D(2) dopamine receptor (Homo sapiens) (UniProt P14416). Description: Dopamine D2 receptor (DRD2) small molecule antagonists, cell-based qHTS assay (AID 1963595; active = well fitted inhibition curve with a large enough effect in the signal ratio in the repeat runs, with a control signal flat; the % refers to the signal ratio). The method in brief: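 HTRF cAMP read-out at 665 and 620 nm emission (340 nm excitation). Antagonist mode: compounds were tested against 12 nM quinpirole in DRD2-HEK293 cells, with 200 nM NKH477 raising cAMP and 0.1 mM Ro20-1724 blocking its breakdown.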

Where “and” joins values, the source holds several entries; their conditions need not be identical. Equal entries are not always repeated. Results filed as inconclusive are left out. A structure can be active in one record and inactive in another. Calls of active or inactive are those of the source. Unless noted, calls come from the whole dose curve.

Chain of Muscarinic acetylcholine receptor M1 (Homo sapiens) (P11229 whole entry, looked up): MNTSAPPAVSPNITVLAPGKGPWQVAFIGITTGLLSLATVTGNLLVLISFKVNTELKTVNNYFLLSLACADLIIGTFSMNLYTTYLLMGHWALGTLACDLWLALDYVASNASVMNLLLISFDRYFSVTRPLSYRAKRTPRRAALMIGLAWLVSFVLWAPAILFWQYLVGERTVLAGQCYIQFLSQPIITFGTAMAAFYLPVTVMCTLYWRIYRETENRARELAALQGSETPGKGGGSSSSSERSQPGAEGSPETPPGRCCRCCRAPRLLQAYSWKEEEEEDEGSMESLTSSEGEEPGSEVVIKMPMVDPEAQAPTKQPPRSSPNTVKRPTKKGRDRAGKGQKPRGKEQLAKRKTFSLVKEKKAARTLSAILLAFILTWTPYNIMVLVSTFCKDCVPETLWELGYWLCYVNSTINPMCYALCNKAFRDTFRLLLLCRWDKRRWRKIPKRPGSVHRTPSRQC
Chain of Gonadotropin-releasing hormone receptor (Homo sapiens) (P30968 whole entry, looked up): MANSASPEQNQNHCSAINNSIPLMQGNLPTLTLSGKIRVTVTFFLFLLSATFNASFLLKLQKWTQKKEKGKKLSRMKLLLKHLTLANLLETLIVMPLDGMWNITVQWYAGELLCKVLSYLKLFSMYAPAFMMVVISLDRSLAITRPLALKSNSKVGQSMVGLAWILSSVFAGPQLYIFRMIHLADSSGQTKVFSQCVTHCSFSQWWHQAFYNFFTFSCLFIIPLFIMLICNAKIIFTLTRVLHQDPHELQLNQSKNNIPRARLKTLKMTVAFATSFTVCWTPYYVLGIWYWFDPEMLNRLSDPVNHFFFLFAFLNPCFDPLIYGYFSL
Chain of 5-hydroxytryptamine receptor 2A (Homo sapiens) (P28223 whole entry, looked up): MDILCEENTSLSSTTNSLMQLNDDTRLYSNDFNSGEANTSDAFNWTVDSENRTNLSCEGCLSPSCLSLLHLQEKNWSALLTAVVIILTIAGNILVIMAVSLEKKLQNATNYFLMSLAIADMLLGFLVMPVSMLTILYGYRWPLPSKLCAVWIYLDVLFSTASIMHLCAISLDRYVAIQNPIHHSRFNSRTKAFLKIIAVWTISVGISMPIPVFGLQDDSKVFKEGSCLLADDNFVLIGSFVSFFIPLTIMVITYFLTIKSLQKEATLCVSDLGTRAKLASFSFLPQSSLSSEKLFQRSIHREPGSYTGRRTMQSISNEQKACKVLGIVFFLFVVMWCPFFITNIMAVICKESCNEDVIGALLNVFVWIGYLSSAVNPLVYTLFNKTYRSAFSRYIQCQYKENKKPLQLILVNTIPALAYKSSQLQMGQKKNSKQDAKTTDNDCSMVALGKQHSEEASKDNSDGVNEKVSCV
Chain of KiSS-1 receptor (Homo sapiens) (Q969F8 whole entry, looked up): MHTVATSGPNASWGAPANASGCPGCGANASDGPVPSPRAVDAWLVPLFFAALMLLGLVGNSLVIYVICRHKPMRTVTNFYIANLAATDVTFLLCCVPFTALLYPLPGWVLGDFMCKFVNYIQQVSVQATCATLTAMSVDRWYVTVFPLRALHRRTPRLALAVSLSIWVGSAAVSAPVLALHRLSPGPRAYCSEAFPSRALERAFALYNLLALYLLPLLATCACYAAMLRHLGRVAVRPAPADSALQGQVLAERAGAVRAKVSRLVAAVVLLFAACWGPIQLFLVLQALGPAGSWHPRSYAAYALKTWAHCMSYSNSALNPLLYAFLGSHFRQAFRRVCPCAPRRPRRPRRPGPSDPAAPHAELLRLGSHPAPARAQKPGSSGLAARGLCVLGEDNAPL
Chain of D(2) dopamine receptor (Homo sapiens) (P14416 whole entry, looked up): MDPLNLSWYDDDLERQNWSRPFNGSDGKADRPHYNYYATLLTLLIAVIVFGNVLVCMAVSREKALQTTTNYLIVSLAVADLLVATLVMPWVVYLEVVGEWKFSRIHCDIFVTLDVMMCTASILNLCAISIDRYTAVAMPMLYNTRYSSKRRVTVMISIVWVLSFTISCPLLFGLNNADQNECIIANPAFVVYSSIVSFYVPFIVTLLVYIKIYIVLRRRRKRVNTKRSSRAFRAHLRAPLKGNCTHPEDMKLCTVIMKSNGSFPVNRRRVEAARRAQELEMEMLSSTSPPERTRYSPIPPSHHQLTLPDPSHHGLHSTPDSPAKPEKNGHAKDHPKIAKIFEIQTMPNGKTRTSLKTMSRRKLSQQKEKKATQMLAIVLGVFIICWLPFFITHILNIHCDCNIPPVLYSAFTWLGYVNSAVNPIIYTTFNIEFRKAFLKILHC

Consider `CCCCCCCCCCCCCC[N+](C)(C)Cc1ccccc1`, for which the Potency entry in [1], in assay [2], in assay [3], in [4], in assay [5] and in assay [8] was “inactive” each time. Besides, the Potency result in assay [9], in assay [13], in [14], in assay [15], in assay [16] and in [17] was “inactive” in each case. Moreover, the Potency entry in assay [6] was “inactive and 17.8 mM (active)”; in [7], 46.5 µM (active) and inactive; in [10], 1.2 µM (active) and 4.1 µM (active) and inactive; in [11] it was “inactive and 20 mM (active)”; in assay [12] it was 2.7 µM (active) and 631 µM (active).

As for `CC(=O)Nc1ccc(CC(=O)O)cc1`, the Potency entry in [1], in [2], in assay [3], in assay [4], in [18] and in assay [5] was “inactive” throughout. The Potency result in assay [6], in assay [7], in assay [8], in assay [9], in assay [11] and in [12] was “inactive” each time. The Potency entry in assay [13], in [19], in assay [14], in assay [15], in assay [16] and in assay [17] was “inactive” each time. In addition, in assay [20], the Potency entry was “inactive”.

For the compound `N=C(N)c1ccc(OCCCCCOc2ccc(C(=N)N)cc2)cc1`, the Potency result in assay [1], in [3], in assay [4], in [6], in [7] and in [19] was “inactive” throughout. Also, the Potency result in assay [15], in assay [16], in assay [17] and in assay [20] was “inactive” in each case.

On to `O=[N+]([O-])C(CO)(CO)CO`, for which the Potency result in [1], in assay [2], in assay [4], in assay [18], in [5] and in [6] was “inactive” throughout. Further, the Potency entry in assay [7], in assay [8], in assay [9], in assay [10], in assay [11] and in assay [12] was “inactive” in each case. The Potency result in assay [13], in assay [19], in assay [14], in assay [15], in assay [16] and in [17] was “inactive” each time. Besides, the Potency entry in assay [20] is “inactive”.

Take `NC(=O)OCC(COC(N)=O)c1ccccc1`: the Potency result in assay [3], in assay [4], in assay [18], in assay [5], in [7] and in assay [8] was “inactive” throughout. Further, the Potency entry in assay [9], in assay [11], in [12], in assay [13], in [19] and in assay [14] was “inactive” throughout. Further, the Potency result in assay [15], in assay [16], in [17] and in assay [20] was “inactive” each time.

For the compound `c1cc(-c2ccncc2)ccn1`, the Potency result in assay [2], in assay [3], in assay [18], in assay [5], in [6] and in [7] was “inactive” throughout. Besides, the Potency result in assay [8], in [9], in [10], in [11], in [12] and in [19] was “inactive” throughout. Moreover, the Potency entry in assay [14], in assay [15], in [16], in assay [17] and in assay [20] was “inactive” each time.

Take `CC(COc1ccccc1)N(CCCl)Cc1ccccc1` (configuration not stated): the Potency entry in assay [2], in assay [3], in [4], in [18], in [5] and in assay [6] was “inactive” throughout. The Potency result in assay [7], in assay [9], in assay [12], in assay [13], in assay [19] and in assay [14] was “inactive” each time. Also, the Potency entry in assay [15], in [16] and in assay [20] was “inactive” throughout. In addition, in assay [17], the Potency is 13.2 µM (active) and 7.22 µM (active).

As to `C=C(C)C(=O)OCCCCCC`, the Potency entry in assay [1], in assay [3], in assay [4], in assay [18], in [5] and in assay [6] was “inactive” each time. Also, the Potency entry in assay [7], in [8], in assay [9], in assay [10], in assay [11] and in assay [12] was “inactive” each time. For the same compound, the Potency entry in assay [13], in [19], in [14], in assay [15], in assay [17] and in [20] was “inactive” throughout.

The values above are taken from PubChem BioAssay (Tox21).
